Source: PubChem (National Center for Advancing Translational Sciences (NCATS))
L3MBTL1 block: L3MBTL1 (human) inhibition. AlphaScreen L3MBTL1–H3K9me1 peptide binding. Potency, µM (series often up to 57.1 µM), for inactives: top-dose activity, negative = inhibition, most hits filed as inhibitors. 230,000 tested, 0.66% active; also: % is scaled to controls: 0 for no effect and ±100 for the full control effect; nearly all actives have a fitted effect of over 60% in size
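First, the protein-peptide complex forms for 30 min at room temperature (L3MBTL1 50 nM, biotinylated H3K9me1 peptide 75 nM). Next, compounds are pin-transferred and incubated 30 min. Finally, AlphaScreen beads are added and read after 30 min.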
JMJD2A Tudor: inhibitors of human JMJD2A Tudor domain | 390,000 tested, 4.4% active | AlphaScreen JMJD2A-Tudor / H3K4me3 peptide binding | O75164 | Potency, µM (titrated, usually from 114 µM), for inactives: at the highest dose activity change, negative = inhibition, usual class: inhibitors; also: % is scaled to controls: 0 for no effect and ±100 for the full control effect; nearly all actives have a fitted effect of over 50% in size
HP1b binding inh: inhibitors of HP1-beta chromodomain binding to methylated histone tails | P83916 | AlphaScreen HP1-beta / biotin-H3K9me3 peptide binding | Potency, µM (highest dose often 114 µM), without a hit: top-dose activity change, negative = inhibition, usual class: inhibitors | 390,000 tested, 0.56% active | AID 540317; also: nearly all actives have a fitted effect of over 70% in size
Target sequence (P83916 whole entry, looked up): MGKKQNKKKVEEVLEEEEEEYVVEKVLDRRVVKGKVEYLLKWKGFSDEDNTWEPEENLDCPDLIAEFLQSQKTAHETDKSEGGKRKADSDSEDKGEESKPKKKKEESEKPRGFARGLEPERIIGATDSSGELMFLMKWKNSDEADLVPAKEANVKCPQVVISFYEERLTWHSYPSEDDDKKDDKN
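Compound inhibition of the preformed complex between 50 nM HP1-beta and 50 nM biotinylated H3K9me3 peptide was read by AlphaScreen. Buffer was PBS pH 7.4 with 0.01% Tween-20. Incubations ran 30 min at room temperature, with 10 ug/mL donor/acceptor beads.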
BAZ2B inh: BAZ2B (human) inhibition; AlphaScreen BAZ2B-H3K14Ac peptide displacement; 360,000 tested, 4.4% active; Potency, µM (titrated, usually from 114 µM), inactives show at the highest dose activity change, negative = inhibition, hits mostly inhibitors; Q9UIF8; also: % is scaled to controls: 0 for no effect and ±100 for the full control effect; nearly all actives have a fitted effect of over 60% in size
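Inhibition is scored as reduced AlphaScreen emission. The BAZ2B/b-H3(5-23)K14Ac complex (50 nM each) in PBS pH 7.4, 0.01% Tween-20 meets compound (up to 110 uM) for 30 min at RT before bead addition.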
Sfp PPTase inh: inhibitors of Bacillus subtilis Sfp phosphopantetheinyl transferase | Potency, µM, inactives show largest response in the series, negative = inhibition, hits mostly inhibitors | AID 1490 | Biochemical Sfp PPTase activity, qHTS | 310,000 tested, 3.5% active;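 also: the enzyme is Sfp with the accession as filed and its product quenches rhodamine fluorescence; 0% = enzyme reaction without inhibitor and -100% = no enzyme wells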
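Step 1, compound plus 15 nM Sfp-PPTase, 15 min, room temperature. Step 2, add rhodamine-CoA (5 uM) and BHQ-2-YbbR (12.5 uM). Step 3, read 525/598 nm fluorescence at 0 and 30 min.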
G9a inh: G9a (human) methyltransferase inhibition | Potency, µM (top dose mostly 102 µM), for the others: top-dose activity, negative = inhibition, most hits filed as inhibitors | 350,000 tested, 8.8% active | AID 504332 | G9a H3K9 monomethylation, AlphaScreen, 2 h; also: % is scaled to controls: 0 for no effect and ±100 for the full control effect; nearly all actives have a fitted effect of over 75% in size
Target sequence (Q96KQ7 913-1193 limits assumed): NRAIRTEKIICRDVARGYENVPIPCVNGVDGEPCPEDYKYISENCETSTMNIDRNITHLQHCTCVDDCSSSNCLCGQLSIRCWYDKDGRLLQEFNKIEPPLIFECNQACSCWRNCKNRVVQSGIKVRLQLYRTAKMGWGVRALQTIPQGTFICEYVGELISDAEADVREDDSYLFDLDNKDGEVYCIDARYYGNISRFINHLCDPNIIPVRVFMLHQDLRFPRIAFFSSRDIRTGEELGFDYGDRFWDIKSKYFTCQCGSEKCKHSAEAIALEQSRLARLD
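Readings reflect AlphaScreen signal from monomethyl-H3K9 antibody detection. HMT at 20 nM; substrate b-H3K9 500 nM; cofactor SAM 20 uM; 2 h RT reaction; compounds tested as titrations in qHTS with 15 min preincubation.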
* = called active by the depositor; ? = inconclusive; · = no result given; [ ] = remark or other dose. Hits are enriched below; roughly 12% of the tested compounds scored in any of these assays. Calls follow the shape of the dose curve; as a rule, active = well fitted curve in the direction sought with a large enough effect; inconclusive = small, poorly fitted or top-dose-only effect, or another doubt; inactive = no such curve, though single readings can be large; an effect the other way counts as inactive or inconclusive. Potency is read from the fitted curve at half-maximal effect.

SMILES	L3MBTL1 block	JMJD2A Tudor	HP1b binding inh	BAZ2B inh	Sfp PPTase inh	G9a inh
Cc1nc(SCC(=O)N2CCN(C(=O)c3cccs3)CC2)c2c(C)c(C)sc2n1	?	-19%	39%	-24%	·	18µM*
N#CCCN(C(=O)COC(=O)CCc1ccccc1)c1ccccc1	·	0%	23%[57 µM]	-14%	8%	12%
COC(=O)c1ccc(NC(CC(C)C)C(=O)OC)c([N+](=O)[O-])c1 (stereo not given)	-14%	?	-13%	?	4%	40µM*
COc1cc(OC)c(NC(=O)Nc2sc3nc4n(c(=O)c3c2C)CCC(C)CC4)cc1Cl (stereo not given)	·	-6%	33%	-2%	·	0%[59 µM]
COc1ccc(/C=N/Nc2cc(=O)n(C)c(=O)n2C)cc1OC	-23%	-12%	25%	-17%	89µM*	-30%[59 µM]
O=C(CSc1nc2nc(-c3cccs3)cc(C(F)(F)F)c2c(=O)[nH]1)Nc1ccc(F)c(F)c1	28µM*	?	-1%	?	-25%	-22%
Cc1[nH]c2ccccc2c1/C=N/Nc1nncn1N	-26%	-29%	17%	50µM*	8.9µM*	35µM*
COC(=O)c1sc2cccc(F)c2c1S(=O)(=O)N1CCN(c2cccc(OC)c2)CC1	·	-27%	16%	-29%	·	0%[59 µM]
O=C(/C=C/c1ccco1)NC(=S)Nc1ccc(Cl)cn1	·	-30%	8%	?	-20%	40µM*
CN(C)Cc1cc(C(C)(C)C)c(O)c(C(C)(C)C)c1	-2%	-18%[11.4 µM]	-11%	-9%	5%	50µM*
Cc1cccnc1NC(=O)CCc1c[nH]c2ccccc12	·	-23%	22%	-25%	15%	20%
O=C(NNC(=S)NC(=O)c1ccccc1[N+](=O)[O-])c1ccccc1	29%	-3%	30%	11%	16%	?
O=C(COc1ccc(Cl)cc1)Nc1ccc2nc(SCC(=O)N3CCCC3)sc2c1	·	-15%	18%	-18%	·	-1%[59 µM]
O=C(NCCCN1CCN(c2cccc(Cl)c2)CC1)C1(S(=O)(=O)c2ccc(Cl)cc2)CC1	·	-24%	1%	-28%	10%	-28%[59 µM]
C=Cc1c(C)/c2[n-]/c1=C\c1[n-]c(c(CC)c1C)/C=c1\[n-]c3c(c1C)C(=O)C(C(=O)[O-])C=3c1[n-]c(c(C)c1CCC(=O)[O-])\C=2.[Cu].[Na+].[Na+] (stereo not given)	·	·	·	·	45µM*	?
CCOC(=O)c1oc2ccccc2c1CN1CCN(c2ccccc2)CC1	·	79µM*	-17%	56µM*	-19%	?
CCCC1=Nc2cc(C(=O)NCc3ccccc3)ccc2Sc2ccccc21	·	-26%	14%	-27%	·	-31%[59 µM]
COc1ccc(OC)c2sc(NC(=O)C3=COCCO3)nc12	0%	-4%	33%	7%	1%	-6%
COc1cccc(NC(=O)N(Cc2c[nH]c3ccccc23)C2CCCCCC2)c1	·	-34%	27%	·	·	-29%[59 µM]
CC(C)Oc1ccc(C(=O)NCC(c2ccc(N(C)C)cc2)N2CCc3ccccc32)cc1 (stereo not given)	·	7.1µM*	?	16µM*	·	14µM*
Oc1ccc(CCc2n[nH]c(=S)n2-c2ccc(F)cc2)cc1	7%	25µM*	17%	-15%	5%	6.3µM*
Cc1ccc(C2Cc3cc(O)c(O)cc3CN2)cc1 (stereo not given)	·	8.9µM*	?	·	·	·
COC[C@H]1OC=C[C@@H](OC)[C@@H]1OC	·	·	·	·	5%	·
COc1ccc(OC)c(CNc2ncc(-c3cccc([N+](=O)[O-])c3)n2C)c1	-20%	45µM*	14µM*	50µM*	?	28µM*
N#Cc1ccc(NC(=O)CNc2cc(S(=O)(=O)N3CCOCC3)ccc2NCC2CCCO2)cc1 (stereo not given)	-24%	-18%	31%	-15%	-7%	40µM*
SMILES	L3MBTL1 block	JMJD2A Tudor	HP1b binding inh	BAZ2B inh	Sfp PPTase inh	G9a inh
CCCCCCC(=O)N(O)C1CC(=O)N(c2ccc(Br)cc2)C1=O (stereo not given)	·	25µM*	-65%	-10%	22µM*	0.63µM*
c1csc(-c2nc(N3CCN(Cc4ccc5c(c4)OCCO5)CC3)c3ccccc3n2)c1	·	?	6%	·	·	·
CCCCOC(=O)c1ccc(NC(=S)NC(=O)c2ccco2)cc1	·	-30%	-4%	?	-16%	-46%
Cc1cc(-n2c(C)nc3ccccc3c2=O)ccc1NC(=O)c1cccc([N+](=O)[O-])c1	·	-9%	29%	3%	·	-3%[59 µM]
CCOC(=O)CSc1nc2ccc(N)cc2s1	·	-18%	28%	-6%	-13%	32µM*
O=C(CC1N=C2c3ccccc3N=C(SCC(=O)Nc3ccccc3F)N2C1=O)NCc1ccc2c(c1)OCO2 (stereo not given)	·	-25%	14%	?	·	13µM*
Cc1cc(C)cc(-n2c(SCC(=O)N3CCc4ccccc43)nc3c([nH]c4ccccc43)c2=O)c1	·	-5%	17%[57 µM]	6%	·	19%[59 µM]
CCOC(=O)c1c(-c2ccc(C)cc2C)csc1NC(=O)c1ccccc1Cl	·	-9%	14%	-2%	·	-1%[59 µM]
O=C(Cn1c(-c2cscn2)nc2ccccc21)Nc1ccc2ccccc2c1	-14%	?	14%	-28%	-23%	-8%[12.7 µM]
O=C1/C(=C/c2ccco2)CCc2ccccc21	?	-35%	?	40µM*	56µM*	10µM*
Cc1csc(N/N=C/c2ccc(O)c([N+](=O)[O-])c2)n1	·	45µM*	?	4.5µM*	32µM*	14µM*
CCOC(=O)c1c(NC(=O)c2ccncc2)sc(C)c1C	9%	-21%	19%	-8%	22µM*	16µM*
CCn1ccnc1CN(C)Cc1cn(-c2cccc(C)c2)nc1-c1cccc(F)c1	-25%	50µM*	?	35µM*	45µM*	11µM*
Cc1ccc2c(c1)-c1onc(C(=O)N(C)c3cccc(C(F)(F)F)c3)c1CO2	·	-25%	31%	3%	·	15%[59 µM]
NS(=O)(=O)c1ccc(NC(=O)/C=C/c2ccco2)cc1	?	-28%	?	-29%	20µM*	45µM*
C[C@@H]1COC(=O)O1	·	·	·	·	17%	·
O=C(N/N=C/c1cccnc1)c1cccc(S(=O)(=O)Nc2cccc(Cl)c2)c1	11%	-5%	12%	-13%	11%	0%
